The source of these data is PubChem BioAssay (NCI).

This is part of a sample that, as a whole, favours compounds with a hit. Of some 79,000 tested, about 15% had one in any assay. Values without a mark were called inactive. Active and inactive are the calls of the source. Cut-off read from the data, not from the text of the source: active = growth inhibition above about 70%; inactive = the rest.

The nature of test [1]: NCI Yeast Anticancer Drug Screen. Data for the rad50 strain (AID 155).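 Note: 0% = growth of vehicle-only cultures of the same strain.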 The note with it: S. cerevisiae rad50 strain growth inhibition; at 50.0 µM; hits give high values. An outline of the steps:
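A DNA repair-deficient yeast mutant serves as the test organism; compound-induced growth inhibition is calculated against vehicle-treated cells.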

Test [2] can be described thus: NCI Yeast Anticancer Drug Screen. Data for the mec2-1 strain (AID 157). The settings on record: S. cerevisiae mec2-1 strain, at 50.0 µM, hits give high values. The method in brief: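 Compounds were applied to mec2-1 yeast cells. Their growth was then compared with that of vehicle-treated cultures to give growth inhibition.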
Test [3] can be described thus: NCI Yeast Anticancer Drug Screen. Data for the sgs1 mgt1 strain (AID 161).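 Note: 0% = growth of cultures given vehicle only.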 The settings on record: S. cerevisiae sgs1 mgt1 strain, at 50.0 µM, hits give high values. An outline of the steps:
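This yeast growth screen uses a strain with defined DNA-repair lesions; compound-treated growth is compared with vehicle-treated growth.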

Test [4] in a line: NCI Yeast Anticancer Drug Screen. Data for the cln2 rad14 strain (AID 165).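 Note: 0% = growth equal to vehicle treated cultures.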 The note with it: S. cerevisiae cln2 rad14 strain, at 50.0 µM, hits give high values. An outline of the steps:
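Strain: cln2 rad14 yeast, altered in cell cycle control and DNA damage repair. Read-out: growth inhibition vs vehicle.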

A short description of test [5]: NCI Yeast Anticancer Drug Screen. Data for the bub3 strain (AID 167). The settings on record: S. cerevisiae bub3 mutant strain, at 50.0 µM, hits give high values. An outline of the steps: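 Inhibition values come from growth of compound-treated mutant yeast normalised to vehicle-treated controls.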
A short description of test [6]: NCI Yeast Anticancer Drug Screen. Data for the mlh1 rad18 strain (AID 175). The note with it: S. cerevisiae mlh1 rad18 strain growth inhibition; at 50.0 µM; hits give high values. The method in brief: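 A repair-deficient yeast strain is exposed to test compound, and growth is scored relative to vehicle-treated controls.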

`CC1Oc2c(c(=O)oc3ccccc23)[C@@]1(C)CC1C[C@H](C)C(=O)O1` (stereo partly specified): the growth inhibition is 31.6% in test [1]; 25.9% in test [2]; 35.2% in test [3]; 11.5% in test [4]; 11.4% in test [5]; 39.1% in test [6].
Consider `CCNc1ncnc2c1cnn2C`, for which the growth inhibition in test [1] is 0.45%; in test [2], -1.45%; in test [3], 2.45%; in test [4] it was -36%; in test [5], -2.8%; in test [6] it was -8.4%.
As for `O=C(O)c1c[nH]c(=O)[nH]c1=O`, the growth inhibition in test [1] is 1.25%; in test [2] it was -5.4%; in test [3], 1.25%; in test [4], -5.55%; in test [5], 0.65%; in test [6], -7.5%.
`CC(C)COC(=O)c1ccc(C(C)C)cc1`: the growth inhibition was 9.35% in test [1]; 8.8% in test [2]; 4.6% in test [3]; -9.8% in test [4]; 5.1% in test [5]; 4.45% in test [6].
Turning to `COc1cc(/C=C/C(=N\NC(=S)NN)c2sc(NNC(C)=O)nc2C)ccc1O`, the growth inhibition in test [1] is 22.5%; in test [2], -4.5%; in test [3] it was 21.7%; in test [4] it was 9.1%; in test [5], 15.5%; in test [6], 19.2%.
As to `CCc1nc(Nc2cccc(C)c2)c2cnn(-c3ccccc3)c2n1`, the growth inhibition was -0.85% in test [1]; -15.6% in test [2]; -2.3% in test [3]; -22.5% in test [4]; -3.05% in test [5]; -13.8% in test [6].
Turning to `CCOC(=O)/C(=C(/C)N=Cc1ccccc1[N+](=O)[O-])C(NN=O)c1ccccc1[N+](=O)[O-]` (stereo unspecified), the growth inhibition is 11.9% in test [1]; 4.85% in test [2]; -9.55% in test [3]; 8.5% in test [4]; -5% in test [5]; 17.8% in test [6].
Consider `CCOP(=O)(OCC)C1C(C)N1C(=O)Nc1ccccc1` (stereo unspecified), for which the growth inhibition was 1.4% in test [1]; -4.15% in test [2]; -8.1% in test [3]; 5% in test [4]; -11.7% in test [5]; -17.4% in test [6].
`COc1cc(Cn2c(=S)ss/c2=N\C(=S)N(C)C)cc(OC)c1OC`: the growth inhibition is 1.7% in test [1]; 4.45% in test [2]; -0.4% in test [3]; 6.45% in test [4]; -2.25% in test [5]; -12% in test [6].
`CC(C)OC(=O)/C=C/C(=O)OC(C)C` (tested in a mixture with another compound): the growth inhibition was -13.1% in test [1]; -6.9% in test [2]; -13.6% in test [3]; -20.4% in test [4]; -13.8% in test [5]; -23.1% in test [6].
For the molecule `CCNS(=O)(=O)c1ccc2c(c1)nc(C)n2CC`, the growth inhibition in test [1] was 16.4%; in test [2], -27.6%; in test [3] it was -3.5%; in test [4], 13.1%; in test [5], 23.6%; in test [6] it was 11.5%.
Turning to `CCOC(=O)C(Cc1ccc(OC)c(C)c1)(NC(C)=O)C(=O)OCC`, the growth inhibition in test [1] was -0.3%; in test [2] it was 5.1%; in test [3], -3.45%; in test [4], -14.2%; in test [5], 3.85%; in test [6], 6.4%.
Take `O=C1CC2C(O)OC(O)C(C1)N2C(=O)OCC(Cl)(Cl)Cl` (stereo unspecified): the growth inhibition was 10.8% in test [1]; -15.9% in test [2]; -8.55% in test [3]; 12.6% in test [4]; -17.4% in test [5]; -6.6% in test [6].
As for `CC1C(=O)CCC2C1(C)CCC1C2(C)CCC2(C)C3CC(C)(C)CCC3(C)CCC12C` (stereo unspecified), the growth inhibition is 18.4% in test [1]; -9.05% in test [2]; 17.4% in test [3]; 9.2% in test [4]; 22.9% in test [5]; 16.8% in test [6].
For the molecule `Cc1cccc(C2=C/C(=C(\SS/C(C(=O)c3ccc(OCC(=O)O)c(Cl)c3Cl)=C3\C=C(c4cccc(C)c4)SS3)C(=O)c3ccc(OCC(=O)O)c(Cl)c3Cl)SS2)c1`, the growth inhibition in test [1] was -6.65%; in test [2] it was -22.8%; in test [3] it was -0.6%; in test [4], 1.95%; in test [5], -5.15%; in test [6], -10.7%.
For the molecule `C[OH2+].[Cl][Cu+].[Cl][Cu+].[NH-]CCC([OH2+])CC[NH-]`, the growth inhibition in test [1] was -9.1%; in test [2], -12.2%; in test [3], -14.4%; in test [4], -57.5%; in test [5], -2.8%; in test [6], 8.2%.
Take `c1ccc(-c2c[s+]cc(-c3ccccc3)c2)cc1`: the growth inhibition in test [1] was 98.7% (active); in test [2], 98.9% (active); in test [3], 99.2% (active); in test [4], 98.5% (active); in test [5], 78.2% (active); in test [6] it was 99.2% (active).
With `CC1(C)OC(C(O)CO)C(C2COC(=S)O2)O1` (stereo unspecified), the growth inhibition in test [1] was 1.45%; in test [2], 15.9%; in test [3], 8.45%; in test [4], 33.5%; in test [5], 12.6%; in test [6], -1.8%.
Regarding `CCN(CC)CCC1CCNCC1`, the growth inhibition in test [1] is 0.5%; in test [2], -25.2%; in test [3], -1.8%; in test [4], 15.8%; in test [5] it was -3.9%; in test [6] it was 5.75%.
Regarding `CCCC(C(=O)O)(c1ccccc1)c1ccccc1`, the growth inhibition is 11.3% in test [1]; 0.55% in test [2]; 5.45% in test [3]; -24.9% in test [4]; 7.5% in test [5]; 1.8% in test [6].
On to `C=C1C(=O)O[C@H]2C1[C@H](OC(=O)/C(C)=C\COC(C)=O)C[C@]1(CO1)[C@@H]1[C@H](O)[C@H]3O[C@@]3(C)[C@@H]12` (stereo partly specified), for which the growth inhibition in test [1] was -5.95%; in test [2] it was -26.4%; in test [3], -13%; in test [4], -1%; in test [5], -52%; in test [6], -2.05%.
